The source of these data is PubChem BioAssay AID540256 (National Center for Advancing Translational Sciences (NCATS), 2011).

The campaign covered roughly 300,000 compounds. About 3,700 (1.2%) were called active. A call without a number means that no potency is given here. Another 20% or so got no clear call; they are omitted. Calls come from the whole dose curve; tested in HEK293 cells. The sample as a whole holds a higher share of actives than the screen did.
Potency is the fitted concentration of half-maximal effect.

The nature of this test: qHTS for Inhibitors of binding or entry into cells for Lassa Virus. Note: nearly all actives have a fitted effect of over 50% in size. Particulars: Lassa virus pseudotype entry inhibition, cell reporter; series mostly up to 37.9 µM.
For the molecule `COC1=CC(=O)OC(c2ccc(OC)cc2)C1` (stereo unspecified), the Potency entry was “inactive”.

`O=C(c1ccc(Cl)c(S(=O)(=O)N2CCCCC2)c1)N1CCCCCC1`: the Potency entry was “inactive”.

Turning to `O=C(CCCCCCCC(=O)N1CCCCC1)N1CCCCC1`, the Potency result was “inactive”.

Turning to `Cc1ccc(S(=O)(=O)N/N=C(\c2ccccc2)C2CC2)cc1`, the Potency entry is “inactive”.

As for `CCC(=O)N1CCN(c2ccccc2NC(=O)COc2cccc(C)c2C)CC1`, the Potency entry was “inactive”.

In the case of `CN(CC(=O)Nc1ccccc1C(F)(F)F)C(=O)Cc1ccccc1F`, the Potency entry is “inactive”.

In the case of `COc1cc(C(c2c(NC(=O)c3ccco3)sc(C)c2C)N2CCOCC2)cc(OC)c1OC` (stereo unspecified), the Potency result was “inactive”.

`O=C(/C(=C/c1cccc(Cl)c1)c1nc2ccccc2[nH]1)c1ccccc1`: the Potency is 10 µM (active).

Turning to `Cc1c(CCO)c(=O)n(-c2ccccc2)n1S(=O)(=O)c1ccc(F)cc1`, the Potency result is “inactive”.

`O=C(COC(=O)c1ccc2c(c1)OCCO2)NCc1ccccc1Cl`: the Potency result was “inactive”.

In the case of `CCS(=O)(=O)Nc1ccc(C2=NN(S(=O)(=O)c3ccc(F)cc3)C(c3ccco3)C2)cc1` (stereo unspecified), the Potency is 7.3 µM (active).

On to `Cc1cc([N+](=O)[O-])ccc1NS(=O)(=O)c1ccccc1`, for which the Potency result is “inactive”.

Take `CCC(=O)Nc1ccc2nc(SCC(=O)N3CCc4ccccc43)sc2c1`: the Potency entry was “inactive”.

`CCN(CC(=O)Nc1ccccc1OC)C(=O)CC1CC2CCC1C2` (stereo unspecified): the Potency result was “inactive”.

For the molecule `Cc1nc2cc3c(cc2s1)OCO3`, the Potency entry is “inactive”.

For the molecule `CC(C=Cc1ccccc1)=NNS(=O)(=O)c1ccc([N+](=O)[O-])cc1`, the Potency entry is “inactive”.

For `O=C(CCCn1c(=O)c2cccn2c2cccnc21)NCc1ccc(F)cc1`, the Potency result is “inactive”.

In the case of `COc1ccc(N2CCN(C(=O)COC(=O)c3cccc(S(=O)(=O)Nc4ccccc4OC)c3)CC2)cc1`, the Potency entry was “inactive”.

`O=C(Nc1nc2ccc([N+](=O)[O-])cc2s1)c1ccncc1`: the Potency entry was “inactive”.

Turning to `CC(=O)COc1ccc2c(-c3ccccc3)cc(=O)oc2c1`, the Potency result was “inactive”.

`Cc1cc(C(=O)CCl)c(C)n1CC1COc2ccccc2O1` (stereo unspecified): the Potency result was “inactive”.

As to `O=C(CSc1nc2[nH]c(=O)[nH]c(=O)c2s1)Nc1cccc(F)c1`, the Potency result was “inactive”.

With `CC(C)Cn1cnc2c1c(=O)n(CC(=O)NN)c(=O)n2Cc1ccccc1`, the Potency result is “inactive”.

For the molecule `CCCCN1C(=O)c2[nH]nc(-c3ccccc3O)c2C1c1cccc(OCc2ccccc2)c1` (stereo unspecified), the Potency is 1.58 µM (active).

With `CCOc1ccc2[nH]c(=O)c(CN(CCCO)S(=O)(=O)c3ccc(F)cc3)cc2c1`, the Potency result was “inactive”.

Consider `Cc1ccc(C(CC(=O)O)NC(=O)c2ccc(S(=O)(=O)N3CCCC3)cc2)cc1` (stereo unspecified), for which the Potency result was “inactive”.

In the case of `O=C(Nc1cccc(F)c1)NC1CCCCCCC1`, the Potency was 12.6 µM (active).

For the molecule `OC(COc1ccccc1)CN1CCN(c2cccc(Cl)c2)CC1` (stereo unspecified), the Potency result was “inactive”.

In the case of `CCn1cc(C(=O)NCc2ccccc2)c(=O)c2cc(S(=O)(=O)N3CCCCC3)ccc21`, the Potency result was “inactive”.

On to `CCCn1nc(C(=O)OCc2nc(N)nc(Nc3ccccc3C)n2)c2ccccc2c1=O`, for which the Potency result is “inactive”.

Take `C/C(=C\C(=O)c1ccc(Br)cc1)N1CCCCC1`: the Potency entry is “inactive”.

For the molecule `O=C(CSc1cccc2cccnc12)N/N=C/c1cccnc1`, the Potency result is “inactive”.

For `Cc1ccccc1N1CC(C(=O)Nc2nnc(SCCC3OCCO3)s2)CC1=O` (stereo unspecified), the Potency result is “inactive”.

On to `CCOC(=O)Nc1ccc(NC(=O)OCC)cc1`, for which the Potency result was “inactive”.

For `CCC1(C)Cc2c(sc3[nH]c(=S)n(Cc4ccccc4)c(=O)c23)CO1` (stereo unspecified), the Potency is 5.62 µM (active).

As to `O=C(Nc1ccc2ccccc2c1)Nc1ccc2snnc2c1`, the Potency was 12.6 µM (active).

Regarding `COc1ccccc1CNC(=O)C(=O)NCC(c1ccco1)S(=O)(=O)c1ccc(F)cc1` (stereo unspecified), the Potency result is “inactive”.

Turning to `NC(=S)N/N=C/c1ccc([N+](=O)[O-])cc1`, the Potency result was “inactive”.

Consider `NC(=O)c1ccccc1N(Cc1ccccc1)S(=O)(=O)c1ccccc1`, for which the Potency result is “inactive”.

Take `CN(C)S(=O)(=O)c1cccc(NC(=O)COC(=O)C2(c3ccccc3F)CCCC2)c1`: the Potency was 4.11 µM (active).

As for `O=C(COc1ccccc1Cl)Nc1ccc2nc(SCC(=O)N3CCCC3)sc2c1`, the Potency result was “inactive”.

With `Cc1cccc(N2CCN(C(=O)Cn3ncc4c5ccccc5n(C)c4c3=O)CC2C)c1` (stereo unspecified), the Potency entry is “inactive”.

Take `O=C(c1ccco1)n1nc(-c2ccc(Cl)cc2)nc1NCc1ccccc1`: the Potency entry is “inactive”.

`Cc1ccc(C(=O)Nc2ccc(NC(=O)c3cccs3)cc2)c(C)c1`: the Potency entry is “inactive”.

`O=C(CSc1nc2[nH]ncc2c(=O)n1-c1ccccc1)N1CCCc2ccccc21`: the Potency result was “inactive”.

Take `CCCOc1ccc(C(=O)C(CCC(CNCC)C(=O)c2ccc(OCCC)cc2)CNCC)cc1` (stereo unspecified): the Potency was 13 µM (active).

With `COc1ccc(C(=O)Nc2ccccc2C(=O)NCc2ccco2)cc1`, the Potency result is “inactive”.

On to `CN(C)CCCNC(=S)NCc1ccc(Cl)cc1`, for which the Potency result was “inactive”.

For the molecule `O=C1/C(=C\c2ccc([N+](=O)[O-])cc2)CS(=O)(=O)C/C1=C/c1ccc([N+](=O)[O-])cc1`, the Potency was 3.55 µM (active).

Take `COc1ccc(N=C2C=CC(=O)O2)cc1`: the Potency entry is “inactive”.

For the molecule `Cn1cc(C2OC(=O)c3ccccc32)c2ccccc21` (stereo unspecified), the Potency result is “inactive”.

As to `CC1(C(=O)N/N=C/c2cc3c(cc2Br)OCO3)CC1(Br)Br` (stereo unspecified), the Potency entry is “inactive”.

Regarding `CCOc1ccc(NC(=O)c2cn(C3CCCCC3)c(=O)c3c2c2ccccc2n3C)cc1`, the Potency result was “inactive”.

As for `COc1ccc2c(c1)C(=O)Nc1cc(Cl)ccc1N2`, the Potency result is “inactive”.

Consider `COc1ccc(/C=C2/CCCc3ccccc3C2=O)cc1`, for which the Potency entry is “inactive”.

For `CCOc1ccc(N/C=C/C(=O)c2ccccc2)cc1`, the Potency is 7.08 µM (active).

`CCN(CC)S(=O)(=O)c1ccc(N(C)Cc2cccc(OC)c2OC)nc1`: the Potency entry was “inactive”.

With `CC(=O)c1ccc(S(=O)(=O)N2CCN(c3nc4c(C)c(C)ccc4cc3C#N)CC2)cc1`, the Potency is 18.3 µM (active).

Turning to `Cc1ccc(SCC(=O)N2CCN(c3ccc(F)cc3)CC2)cc1`, the Potency result was “inactive”.

Regarding `Cc1[nH]c2ccc(S(N)(=O)=O)cc2c1C`, the Potency entry was “inactive”.

For `O=C(COc1ccccc1[N+](=O)[O-])N/N=C/c1ccc[nH]1`, the Potency entry is “inactive”.

In the case of `N#Cc1ccccc1S(=O)(=O)N1CCN(C(=O)c2cc(-c3ccccc3)nn2-c2ccccc2)CC1`, the Potency entry is “inactive”.

Turning to `CC1(C)C/C(=N/Nc2ccc([N+](=O)[O-])cc2[N+](=O)[O-])C(C)(C)O1`, the Potency result is “inactive”.

For the molecule `CC(=O)OCC(=O)C1(O)CCC2C3CC(C)C4=CC(=O)CCC4(C)C3C(O)CC21C` (stereo unspecified), the Potency result was “inactive”.

As for `O=C(Nc1ccccc1Cl)/C(Cl)=C(\Cl)S(=O)c1ccccc1` (stereo unspecified), the Potency was 8.91 µM (active).

Consider `Cc1c(CCO)c(=O)[nH]n1C(=O)c1c(F)cccc1F`, for which the Potency was 4.11 µM (active).

On to `COc1cc(NC(=O)c2ccc(-c3csc(C)n3)cc2)c(OC)cc1Cl`, for which the Potency entry was “inactive”.

Regarding `CCCCCCCCn1c2c(c(=N)c3c1CCC3)CCCC2`, the Potency is 5.62 µM (active).

`CN(C)S(=O)(=O)c1cccc(NC(=O)COC(=O)c2cc(=O)[nH]c(=O)[nH]2)c1`: the Potency result was “inactive”.

On to `CN(c1ccccc1)S(=O)(=O)c1ccc(Cl)c(C(=O)OCC(N)=O)c1`, for which the Potency entry was “inactive”.

For the molecule `O=C(NCCN1CCN(Cc2ccccc2)CC1)c1cc2c(=O)[nH]c3ccccc3c2s1`, the Potency entry is “inactive”.

As to `O=c1[nH]c2c(c(=O)n1-c1ccccc1)CCO2`, the Potency result was “inactive”.

As for `NC(=O)Cc1nc2scc(-c3ccc(Cl)cc3)c2c(=O)[nH]1`, the Potency entry was “inactive”.

With `O=C(Nc1ccc(Cl)c(Cl)c1)c1ccccc1NC(=O)C1CC=CCC1C(=O)O` (stereo unspecified), the Potency result is “inactive”.

On to `CN(N)c1nc(N2CCCC2)nc(N2CCCC2)n1`, for which the Potency result was “inactive”.

Consider `O=C(/C=C\NCC(=O)c1ccccc1)c1ccccc1`, for which the Potency entry was “inactive”.

Turning to `O=C1c2ccccc2C2=Nc3ccccc3SC(c3ccccc3F)C12` (stereo unspecified), the Potency is 20.6 µM (active).

Regarding `COc1ccc(N(CC(=O)Nc2cc(OC)cc(OC)c2)S(=O)(=O)c2c(C)n[nH]c2C)cc1`, the Potency result was “inactive”.

With `Cc1cc(C)cc(NC(=O)NC2CCCCCCC2)c1`, the Potency result is “inactive”.

In the case of `COc1ccccc1OCc1nc2ccccc2s1`, the Potency was 10 µM (active).

On to `O=C(O)C(=Cc1ccccc1[N+](=O)[O-])c1ccccc1`, for which the Potency entry was “inactive”.

For `COCCN(CCOC)C(=S)Nc1ccccc1Cl`, the Potency result was “inactive”.

For the molecule `Cc1ccc2c(c1)C1CN(C)CCC1N2S(=O)(=O)c1cccc(F)c1` (stereo unspecified), the Potency entry is “inactive”.

As for `CC(Sc1nc2ccccc2c(=O)n1Cc1ccco1)C(=O)c1ccccc1` (stereo unspecified), the Potency is 4.11 µM (active).

As for `COc1ccc(-c2cc(C(=O)N(C)Cc3ccccc3)c3ccccc3n2)cc1`, the Potency is 10 µM (active).

Regarding `CCOc1ccccc1CNC(=O)c1cnc2c(-c3ccc(OCC)c(OCC)c3)c(C)nn2c1C`, the Potency entry is “inactive”.

In the case of `O=C(NNC(=O)c1ccc(-c2ccccc2)cc1)Nc1ccccc1`, the Potency entry is “inactive”.

`CCN(CC)c1ccc(S(=O)(=O)N2CCCCC2)cc1NC(=O)C1=COCCO1`: the Potency result was “inactive”.

Take `Cc1ccc(C)c(NC(=O)CN(C)C(=O)COc2ccc3ccccc3c2)c1`: the Potency entry was “inactive”.

For the molecule `CCCC(=O)Nc1ccc(C(=O)N/N=C/c2ccc[nH]2)cc1`, the Potency was 10 µM (active).

For `CC(=O)Nc1ccc(NC(=O)COC(=O)C2CCC(C(C)(C)C)CC2)cc1` (stereo unspecified), the Potency entry was “inactive”.

With `CCN(CC)S(=O)(=O)c1ccc(N(C)CCc2ccc(OC)c(OC)c2)nc1`, the Potency result was “inactive”.

Turning to `CC(=O)c1ccc(NC(=O)COc2ccccc2-c2nc(-c3ccccc3)no2)cc1`, the Potency entry is “inactive”.

As for `Cc1ccccc1NC(=S)N(CCCN1CCOCC1)Cc1cccs1`, the Potency result was “inactive”.

Regarding `COc1ccc(C(C(=O)NC2CCCCC2)N(C(=O)CCl)c2ccccc2Cl)cc1` (stereo unspecified), the Potency entry was “inactive”.

Turning to `CN1CCCC(OC(=O)COc2ccc(Br)cc2)C1` (stereo unspecified), the Potency entry is “inactive”.

With `CN(c1cccc(NC(=O)Nc2ccc(Cl)cc2)c1)S(C)(=O)=O`, the Potency entry was “inactive”.

`CNC(=O)COC(=O)c1cc(-c2ccc(OC)cc2)nc2ccccc12`: the Potency entry was “inactive”.

Take `Cc1ccc(NC(=O)c2ccc(CSc3ncnc4nc[nH]c34)cc2)c(C)c1`: the Potency is 17.8 µM (active).

Turning to `COC(=O)CC(CC(=O)OC)n1cccc1`, the Potency entry was “inactive”.

For `CCc1ccc(C(=O)C(C)OC(=O)CN2C(=O)NC3(CCCC3)C2=O)cc1` (stereo unspecified), the Potency entry is “inactive”.

Regarding `COc1cc(C2C(C(=O)c3cccs3)=C(O)C(=O)N2CCN2CCOCC2)ccc1OCCC(C)C` (stereo unspecified), the Potency result was “inactive”.

Take `O=[N+]([O-])c1ccc(N=NNc2ccc([N+](=O)[O-])cc2)cc1`: the Potency entry is “inactive”.

Consider `CCc1nn(CCCC(=O)Nc2ccc(C)c(C)c2)c(=O)c2cc3occc3n12`, for which the Potency result is “inactive”.

For the molecule `Cc1ccc(NC2CCCN(C(=O)CCc3cn[nH]c3)C2)cc1C` (stereo unspecified), the Potency result is “inactive”.

Regarding `C=C(C)COc1ccc(-c2n[nH]c(C)c2-c2ccccc2)c(O)c1`, the Potency is 1.78 µM (active).
